# S1P3 antag – antagonists of human S1P3 receptor; inhibition, % at 4.98 µM; CHO S1P3 NFAT-BLA reporter, FRET fluorescence, antagonist mode; Q99500; 0.27% of 170,000 active;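 active = inhibition above the plate cutoff, the mean inhibition of test wells on that plate plus 3 SD, cut at about 28% in these data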;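 also: cells challenged with S1P at its EC80 of 0.8 µM; blue over green emission ratio from cleaved BLA substrate after 4 h stimulation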
# Target sequence (Q99500 whole entry, looked up): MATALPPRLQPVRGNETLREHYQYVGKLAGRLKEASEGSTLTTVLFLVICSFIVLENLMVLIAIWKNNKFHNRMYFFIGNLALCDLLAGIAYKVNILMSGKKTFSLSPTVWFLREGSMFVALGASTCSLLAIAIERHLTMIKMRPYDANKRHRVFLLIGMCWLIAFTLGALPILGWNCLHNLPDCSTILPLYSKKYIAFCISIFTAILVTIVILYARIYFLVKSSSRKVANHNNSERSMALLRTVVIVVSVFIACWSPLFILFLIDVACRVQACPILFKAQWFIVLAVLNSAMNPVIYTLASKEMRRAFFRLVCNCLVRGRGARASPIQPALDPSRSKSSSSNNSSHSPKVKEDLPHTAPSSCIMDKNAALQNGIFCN
# PERK inh – human PERK inhibition, primary cell-based screen; Q9NZJ5; CHO PERK-DD fusion, SEAP luminescence translation reporter; inhibition, % at 5.6 µM; 0.17% of 220,000 active; AID 1416;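 active = inhibition above the mean inhibition of all tested compounds plus 3 SD, set separately per screening campaign, cut at about 2.9% in these data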;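 also: PERK kinase domain activated by AP20187 dimerizer at 100 nM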
# S1P4 agonist – activates the human S1P4 receptor. activation, % at 4.98 µM. 0.35% of 220,000 active. S1P4-expressing cell line, agonist reporter assay; in the data active = activation above about 11%
# m-calpain inh – calpain II (pig) inhibition. purified calpain II, fluorogenic peptide substrate, 30 min. 0.37% of 220,000 active. inhibition, % at 16 µM;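 active = inhibition above about 50%, limit read from the data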
# S1P4 antagonist – antagonists of human S1P4 receptor. inhibition, % at 4.98 µM. O95977. 0.26% of 220,000 active. S1P4-expressing cells, antagonist mode, reporter read-out; in the data active = inhibition above about 29%
# S1P4 ag conf – confirmation of human S1P4 receptor agonists; activation, % at 4.98 µM; S1P4 agonist cell-based reporter assay; shares compounds with S1P4 agonist; 7% of 740 active; AID 1523; in the data active = activation above about 12%
# S1P1 ag – human S1P1 agonism as S1P4 agonist counter-screen. shares compounds with S1P4 agonist. S1P1 agonist cell-based assay, activation. activation, % at 4.98 µM. 4% of 740 active. AID 1563; in the data active = activation above about 21%
# S1P4 antag conf – human S1P4 antagonism, confirmation; shares compounds with S1P4 antagonist; S1P4-expressing cell line, antagonist mode, reporter read-out; inhibition, % at 4.98 µM; 71% of 520 active; AID 1524; in the data active = inhibition above about 30%
# S1P1 antagonist – human S1P1 antagonism as S1P4 antagonist counter-screen; shares compounds with S1P4 antagonist; cell-based S1P1 antagonist counterscreen, inhibition; inhibition, % at 4.98 µM; 37% of 520 active; AID 1564; in the data active = inhibition above about 40%;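 also: receptor stimulated with S1P near its EC80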
# Hits are given with their value; . = inactive; / = no result shown. Shown are actives, neighbours in structure and some others; about 1.3% of the full set was active somewhere.
SMILES,S1P3 antag,PERK inh,S1P4 agonist,m-calpain inh,S1P4 antagonist,S1P4 antag conf,S1P1 antagonist,others
CCn1c(SCC(=O)Nc2ccccc2C)nc2nc3c(cc2c1=O)COC(C)(C)C3,.,.,.,.,.,/,/,
CCOC(=O)c1[nH]c2ccccc2c1NC(=O)COC,.,.,.,.,.,/,/,
COc1c(Cl)ccc(Cl)c1C(=O)NC(=S)N1CCOCC1,.,.,.,.,.,/,/,
CCOC(=O)c1sc(-c2ccc(C(F)(F)F)cc2)nc1O,.,.,.,.,38,34,.,
Cc1ccc(C)n1-c1ccc(C(=O)N2CCC(C(N)=O)CC2)cc1,.,.,.,.,44,.,.,
O=C(CCc1nnc(C2CCCCC2)o1)N1CCC(Oc2cccnc2)CC1,.,.,.,.,.,/,/,
C/C(O)=C(\C#N)c1nnc2n1CCCCC2,.,.,.,.,.,/,/,
CCOc1ccc(C(CC(=O)O)n2cnnn2)cc1 (stereo not drawn),.,.,.,.,.,/,/,
CCc1cc(=O)oc2c(CN3CCN(C)CC3)c(O)c(Cl)cc12,/,.,11.4,.,.,/,/,S1P4 ag conf=.;S1P1 ag=.
O=C(Nc1ccc(F)cc1F)Nc1ccccc1C(=O)NCCN1CCNC1=O,.,.,.,.,31,.,.,
O=C(CSc1nc2ncc(Cl)cc2[nH]1)c1ccc2c(c1)OCO2,.,.,.,.,.,/,/,
Cc1ccc(S(=O)(=O)Nc2cccc3ncccc23)s1,.,.,.,.,47,108,109,
Cc1ccccc1N(CC(=O)NC1CCCC1)C(=O)c1oc(C(C)(C)C)cc1C,/,.,.,.,.,/,/,
Cc1ccccc1NC(=S)NC(=O)c1cncc(Br)c1,.,.,16.4,.,.,/,/,S1P4 ag conf=.;S1P1 ag=.
O=C1C(Cl)=C(Nc2ccc(O)cc2)C(=O)c2ccccc21,.,.,14,.,90,105,65,S1P4 ag conf=.;S1P1 ag=.
CC(C)(C)n1nnnc1C(c1cccnc1)N(Cc1ccccc1)Cc1ccco1 (stereo not drawn),/,.,.,.,.,/,/,
CC(C)c1nc(SCC(=O)c2c[nH]c3ccccc23)n[nH]1,.,.,.,.,.,/,/,
CCOc1cc(CNc2ncn[nH]2)ccc1OCC(=O)NC(C)(C)C,.,.,.,.,.,/,/,
O=C(c1ccccc1)c1ccccc1N1C(=O)C=CC1=O,.,.,.,.,38,104,.,
O=[N+]([O-])c1cccc(-n2nnnc2CNCc2ccccc2)c1,.,.,.,.,.,/,/,
CC(C)(C)c1ccc(NC(=O)Nc2ccc3ccccc3n2)cc1,.,.,.,.,.,/,/,
CN1CCN(c2nc(-c3ccccc3)c3cc(Cl)ccc3n2)CC1,.,.,.,.,.,/,/,
CCN(CC)c1ccc2cc(NC(=O)CCC(=O)O)c(=O)oc2c1,.,.,.,.,32.3,59.5,45.3,
O=[N+]([O-])c1cc(C(F)(F)F)ccc1NCCCCNS(=O)(=O)c1ccc(Cl)cc1,.,.,.,.,.,/,/,
COc1ccc(-c2cc(C(F)(F)F)nc(S(C)(=O)=O)n2)cc1,/,.,.,.,.,/,/,
SMILES,S1P3 antag,PERK inh,S1P4 agonist,m-calpain inh,S1P4 antagonist,S1P4 antag conf,S1P1 antagonist,others
COc1cc(SC)ccc1C(=O)Nc1c(C)cccc1C,.,.,.,.,81.1,85.0,.,
COc1cc(OC)c(OC)cc1/C=C/C(=O)c1ccc(NS(=O)(=O)c2ccc(C)cc2)cc1,.,.,.,.,.,/,/,
CC(=O)Oc1ccc2cc(-c3nc4ccccc4n3C)c(=O)oc2c1,.,.,30,.,36,37,.,S1P4 ag conf=15;S1P1 ag=.
Cc1ccc(C(=O)NC(C#N)=C(Cl)Cl)cc1,.,.,.,.,60,110,.,
O=C(/C(=C/c1ccc(Cl)cc1)c1nc2ccccc2[nH]1)c1cccs1,/,.,.,.,44,116,74,
O=C(CCl)Nc1cc(SCC(O)CO)cc([N+](=O)[O-])c1 (stereo not drawn),.,.,.,.,39,112,102,
Cc1nn(-c2ccccc2)c2c1C(c1ccc(O)c(O)c1)N1C(=N2)C(Nc2ccccc2)=Nc2ccccc21 (stereo not drawn),/,.,.,.,51,70,65,
COC(=O)c1ccc2c(c1)C(C)(C)C(/C=C/c1ccc(O)cc1)=[N+]2C,/,.,.,.,42.1,119.7,156.8,
O=C(Nc1nnc(-c2cccs2)o1)C1CC1,.,.,.,.,30.8,.,.,
CNc1ccc(/C=C/C(=O)c2cccc3ccccc23)cc1[N+](=O)[O-],.,.,.,.,.,/,/,
CC(C)NC(=O)CSCc1c(F)cccc1Cl,/,.,.,.,57,.,.,
COc1ccc2c(c1)c(/C=N/Nc1nc3ccccc3[nH]1)c(C)n2C,.,.,.,.,32,.,.,
Cc1c(NC(=O)CN2c3ccccc3CC2C)c(=O)n(-c2ccccc2)n1C (stereo not drawn),.,.,.,.,.,/,/,
COc1ccc(S(=O)(=O)NCc2ccco2)cc1N(C)S(=O)(=O)c1ccccc1,.,.,.,.,.,/,/,
S=c1sc2c(Cl)ncnc2n1-c1ccccc1,.,.,.,.,32,121,86,
CCCCCC(=O)NC(=S)NC1C2CC3CC(C2)CC1C3 (stereo not drawn),.,.,.,.,.,/,/,
Clc1ccc2nc(N3CCNCC3)nc(-c3ccccc3)c2c1,/,.,20,/,30,39,.,S1P4 ag conf=13;S1P1 ag=.
CC(C(=O)NC(C)(C)C)N(Cc1cccs1)C(=O)CCN1CCc2ccccc21 (stereo not drawn),.,.,.,.,.,/,/,
Nc1cccc(-n2nncc2-c2ccc(Cl)cc2)c1,/,.,.,.,32.2,.,.,
COc1ccc(OC)c(N/C(=N/C(=S)Nc2ccccc2)Nc2nc(C)cc(C)n2)c1,.,.,.,.,.,/,/,
COc1ccc(N(CC(=O)NCCC2=CCCCC2)S(=O)(=O)c2ccc(C)cc2)cc1OC,.,.,.,.,.,/,/,
Cc1ccc(S(=O)(=O)Nc2cccc3ncccc23)cc1,.,.,.,.,.,/,/,
CCc1ccc2c(c1)/C(=N/N(C)C(=S)NC)C(=O)N2,/,.,.,.,.,/,/,
Cc1c(Nc2c3ccccc3nc3ccccc23)c(=O)n(-c2ccccc2)n1C,.,.,11.5,.,.,/,/,S1P4 ag conf=.;S1P1 ag=.
CCOC(=O)C1C(=O)N(C(=O)c2ccc(OC)cc2)CC1c1ccccc1 (stereo not drawn),.,.,.,.,.,/,/,
O=C1C(Nc2ccc(O)cc2)=C/C(=N/S(=O)(=O)c2cccs2)c2ccccc21,.,.,.,.,86,109,94,
O=[N+]([O-])c1ccc(C2(O)CN(c3ccccc3)C3=[N+]2CCS3)cc1 (stereo not drawn),.,.,.,.,.,/,/,

# Compound activity from PubChem.
